Experimental data: PubChem BioAssay (Tox21)
Inconclusive results are not listed. A call without a number means that no potency is given here. Unmarked numbers belong to inactive results. Calls of active or inactive are those of the source. Calls come from the whole dose curve; as a rule, active = well fitted inhibition curve with a large enough effect in the repeat runs; inconclusive = weak or mixed curves; inactive = no such curve, though single readings can be large or run the other way.

Target: Cytochrome P450 2D6 (Homo sapiens) (UniProt P10635)
Assay: Cytochrome P450 Family 2 Subfamily D Member 6 (CYP2D6) small molecule antagonists: luciferase reporter qHTS assay (AID 1671196)
Details: P450-Glo CYP2D6 enzyme assay, luciferin luminescence, 1 h; series mostly up to 115 µM
Procedure, shortened: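 Room-temperature luminescent CYP2D6 activity assay: compound preincubated 10 min with enzyme–substrate mix, NADPH-initiated reaction 1 h, detection reagent 20 min before reading.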
Note: nearly all actives have a fitted effect of over 50% in size.
Potency is the fitted concentration of half-maximal effect.

Sequence of Cytochrome P450 2D6 (Homo sapiens) (P10635 whole entry, looked up): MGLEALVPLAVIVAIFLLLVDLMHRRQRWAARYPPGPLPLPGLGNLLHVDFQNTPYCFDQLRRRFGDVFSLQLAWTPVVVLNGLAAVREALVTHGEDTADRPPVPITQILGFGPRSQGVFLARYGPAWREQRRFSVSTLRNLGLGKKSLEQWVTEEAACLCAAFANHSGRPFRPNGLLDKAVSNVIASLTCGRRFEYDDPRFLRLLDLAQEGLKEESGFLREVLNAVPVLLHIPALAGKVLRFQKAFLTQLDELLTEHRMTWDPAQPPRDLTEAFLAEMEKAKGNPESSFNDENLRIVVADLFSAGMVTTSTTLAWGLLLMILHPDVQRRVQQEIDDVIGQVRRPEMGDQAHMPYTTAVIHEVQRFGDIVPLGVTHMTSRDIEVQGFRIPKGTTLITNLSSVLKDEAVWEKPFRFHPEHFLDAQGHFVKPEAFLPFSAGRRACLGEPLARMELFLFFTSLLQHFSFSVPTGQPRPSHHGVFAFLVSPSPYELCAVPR

| SMILES | Potency | activity change, negative = inhibition |
| --- | --- | --- |
| CC1(C)S[C@@H]2[C@H](N=CN3CCCCCC3)C(=O)N2[C@H]1C(=O)O | inactive |  |
| Cc1ccc2c(c1)OCC(=O)CO2 | 35.6 µM (active) |  |
| CC(C)N(c1ccccc1)C(C)C | inactive |  |
| C=C(C)C(=O)OCc1ccccc1 | inactive |  |
| CC(N)C(=O)OC(C)(C)Cc1ccc(Cl)cc1 (configuration not stated) | 7.76 µM (active) |  |
| O=C(CCNNC(=O)c1ccncc1)NCc1ccccc1 | 15.5 µM (active) |  |
| COP(=O)(OC)OC(c1ccc(Cl)cc1)P(=O)(OC)OC (configuration not stated) | inactive |  |
| CCCC(=O)C(C)=O | inactive |  |
| C[C@@H](Oc1ccc(CNC(=O)c2cccnc2Oc2ccc3c(c2)OCO3)c(F)c1)C(=O)O | inactive |  |
| CCCCCCCCCCl | 40.3 µM (active) |  |
| CC(C)c1ccc2cc(C(C)C)ccc2c1 | inactive |  |
| CCCCCCCCCCCCCC | inactive |  |
| CO[C@@H]1[C@@H](OC(N)=O)[C@@H](O)[C@H](Oc2ccc3c(O)c(NC(=O)c4ccc(O)c(CC=C(C)C)c4)c(=O)oc3c2C)OC1(C)C | inactive |  |
| C=COCCOCCOCCOC=C | inactive |  |
| O=C(O)C(=O)Cc1ccccc1 | inactive |  |
| CC(COC(C)(C)C)OCCCO (configuration not stated) | 63.3 µM (active) |  |
| CC(C)CCCC(C)(C)O | inactive |  |
| O=C1c2ccccc2C(=O)C1c1ccccc1 | inactive |  |
| C=Cc1ccccn1 | inactive |  |

| SMILES | Potency | activity change, negative = inhibition |
| --- | --- | --- |
| N#Cc1ccc(C(=O)O)cc1 | 28.3 µM (active) |  |
| CCC(CC)CO | inactive |  |
| BrCCCCCBr | inactive |  |
| c1ccc2nccnc2c1 | inactive |  |
| C=C(C)C(=O)OCCOP(=O)(O)OCCOC(=O)C(=C)C | inactive |  |
| Nc1ccc2cc(S(=O)(=O)O)cc(O)c2c1 | 44.5 µM (active) |  |
| N[C@@H](CCC(=O)Nc1ccc([N+](=O)[O-])cc1)C(=O)O | inactive |  |
| O=C1CC(c2ccc(Cl)cc2)CC(=O)N1 | inactive |  |
| CCCCOC(=O)c1ccccc1 | inactive |  |
| CN=C(NC#N)Nc1ccc(C2=NNC(=O)CC2C)cc1 (configuration not stated) | inactive |  |
| O=C(O)Cc1cn(-c2ccccc2)nc1-c1ccc(Cl)cc1 | inactive |  |
| CC(=O)N[C@@H](CCC(=O)O)C(=O)O | inactive |  |
| COC(=O)C1CC(=O)C(C(=O)OC)CC1=O (configuration not stated) |  | -3.24% [at 10.5 µM] |
| CC(=O)Nc1ccc(S(=O)(=O)Cl)cc1 | inactive |  |
| CCCOC(=O)C(C)O (configuration not stated) | inactive |  |
| C[C@H](CCC(=O)O)[C@H]1CC[C@H]2[C@@H]3C(=O)C[C@@H]4CC(=O)CC[C@]4(C)[C@H]3CC(=O)[C@]12C | inactive |  |
| CCCC/C=C\CCCCCCCCCC=O | inactive |  |
| COc1nccnc1NS(=O)(=O)c1ccc(N)cc1 | inactive |  |

Target: Cytochrome P450 2C9 (Homo sapiens) (UniProt P11712)
Assay: Cytochrome P450 Family 2 Subfamily C Member 9 (CYP2C9) small molecule antagonists: luciferase reporter qHTS assay (AID 1671198)
Details: P450-Glo CYP2C9 enzyme assay, luciferin luminescence; series mostly up to 115 µM
Procedure, shortened: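 CYP2C9 activity was measured with a P450-Glo proluciferin substrate. Enzyme–substrate mix was held with compound for 10 min at room temperature, then NADPH regeneration solution was added for 1 h at 37C. Luciferin product was read as luminescence.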

Sequence of Cytochrome P450 2C9 (Homo sapiens) (P11712 whole entry, looked up): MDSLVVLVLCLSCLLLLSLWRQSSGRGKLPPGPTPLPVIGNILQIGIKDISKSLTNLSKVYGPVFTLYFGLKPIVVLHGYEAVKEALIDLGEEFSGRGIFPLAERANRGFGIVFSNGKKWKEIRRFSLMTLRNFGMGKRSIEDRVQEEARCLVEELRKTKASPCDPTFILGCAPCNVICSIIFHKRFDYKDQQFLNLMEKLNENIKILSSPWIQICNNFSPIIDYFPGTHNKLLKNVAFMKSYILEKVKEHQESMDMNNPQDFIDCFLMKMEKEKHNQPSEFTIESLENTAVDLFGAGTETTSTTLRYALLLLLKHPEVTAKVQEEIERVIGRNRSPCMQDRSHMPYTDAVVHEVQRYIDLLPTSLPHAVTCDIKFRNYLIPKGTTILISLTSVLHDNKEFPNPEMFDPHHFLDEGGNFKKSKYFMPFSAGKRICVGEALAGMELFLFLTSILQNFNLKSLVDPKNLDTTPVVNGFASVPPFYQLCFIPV

| SMILES | Potency | activity change, negative = inhibition |
| --- | --- | --- |
| CC1(C)S[C@@H]2[C@H](N=CN3CCCCCC3)C(=O)N2[C@H]1C(=O)O | inactive |  |
| Cc1ccc2c(c1)OCC(=O)CO2 | inactive |  |
| CC(C)N(c1ccccc1)C(C)C | inactive |  |
| C=C(C)C(=O)OCc1ccccc1 | inactive |  |
| CC(N)C(=O)OC(C)(C)Cc1ccc(Cl)cc1 (configuration not stated) | 15.5 µM (active) |  |
| O=C(CCNNC(=O)c1ccncc1)NCc1ccccc1 | 4.9 µM (active) |  |
| COP(=O)(OC)OC(c1ccc(Cl)cc1)P(=O)(OC)OC (configuration not stated) | inactive |  |
| CCCCCCCCCCl | inactive |  |
| CC(C)c1ccc2cc(C(C)C)ccc2c1 | inactive |  |
| CCCCCCCCCCCCCC | inactive |  |
| CO[C@@H]1[C@@H](OC(N)=O)[C@@H](O)[C@H](Oc2ccc3c(O)c(NC(=O)c4ccc(O)c(CC=C(C)C)c4)c(=O)oc3c2C)OC1(C)C | 11 µM (active) |  |
| C=COCCOCCOCCOC=C | inactive |  |
| O=C(O)C(=O)Cc1ccccc1 | inactive |  |
| CC(COC(C)(C)C)OCCCO (configuration not stated) | inactive |  |
| CC(C)CCCC(C)(C)O | inactive |  |
| O=C1c2ccccc2C(=O)C1c1ccccc1 | inactive |  |
| C=Cc1ccccn1 | inactive |  |
| N#Cc1ccc(C(=O)O)cc1 | inactive |  |

| SMILES | Potency | activity change, negative = inhibition |
| --- | --- | --- |
| CCC(CC)CO | inactive |  |
| BrCCCCCBr | inactive |  |
| c1ccc2nccnc2c1 | inactive |  |
| C=C(C)C(=O)OCCOP(=O)(O)OCCOC(=O)C(=C)C | inactive |  |
| Nc1ccc2cc(S(=O)(=O)O)cc(O)c2c1 | 35.4 µM (active) |  |
| N[C@@H](CCC(=O)Nc1ccc([N+](=O)[O-])cc1)C(=O)O | inactive |  |
| O=C1CC(c2ccc(Cl)cc2)CC(=O)N1 | inactive |  |
| CCCCOC(=O)c1ccccc1 | inactive |  |
| CN=C(NC#N)Nc1ccc(C2=NNC(=O)CC2C)cc1 (configuration not stated) | inactive |  |
| O=C(O)Cc1cn(-c2ccccc2)nc1-c1ccc(Cl)cc1 | 5.49 µM (active) |  |
| CC(=O)N[C@@H](CCC(=O)O)C(=O)O | inactive |  |
| COC(=O)C1CC(=O)C(C(=O)OC)CC1=O (configuration not stated) |  | -7.95% [at 10.5 µM] |
| CC(=O)Nc1ccc(S(=O)(=O)Cl)cc1 | inactive |  |
| CCCOC(=O)C(C)O (configuration not stated) | inactive |  |
| C[C@H](CCC(=O)O)[C@H]1CC[C@H]2[C@@H]3C(=O)C[C@@H]4CC(=O)CC[C@]4(C)[C@H]3CC(=O)[C@]12C | inactive |  |
| CCCC/C=C\CCCCCCCCCC=O | inactive |  |
| COc1nccnc1NS(=O)(=O)c1ccc(N)cc1 | inactive |  |
